Experimental data from PubChem BioAssay (EPA / NIEHS).
The source made the active and inactive calls. The calls were made as follows: active = hit-call score of the fitted dose curve at least 0.9, where 1 is the maximum; inactive = score below 0.9.

Key:
[1] = target: CCAAT/enhancer-binding protein beta (Homo sapiens) (UniProt P17676); test: ATG_C_EBP_CIS: Attagene CIS-FACTORIAL HepG2 Assay for human CCAAT/Enhancer Binding Protein (C/EBP) beta (AID 2282927); conditions: HepG2 Attagene cis-factorial transcription factor reporter; actives raise or lower the signal
Sequence of CCAAT/enhancer-binding protein beta (Homo sapiens) (P17676 whole entry, looked up): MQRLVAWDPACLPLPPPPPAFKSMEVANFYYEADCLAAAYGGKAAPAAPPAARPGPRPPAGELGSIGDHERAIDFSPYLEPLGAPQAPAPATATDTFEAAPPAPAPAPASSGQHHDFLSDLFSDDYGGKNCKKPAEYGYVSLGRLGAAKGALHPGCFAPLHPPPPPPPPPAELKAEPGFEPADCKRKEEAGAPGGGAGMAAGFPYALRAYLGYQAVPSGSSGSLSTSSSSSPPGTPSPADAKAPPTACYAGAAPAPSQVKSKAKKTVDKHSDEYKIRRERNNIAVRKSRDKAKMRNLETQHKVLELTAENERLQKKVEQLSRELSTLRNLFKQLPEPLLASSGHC
In short: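 HepG2 transiently transfected with multiplexed reporter units under cis-regulatory promoters reporting endogenous C/EBPb activity. After 24 h exposure, reporter mRNA assayed by RT-PCR, fluorescent labelling, HpaI digestion and capillary electrophoresis; bidirectional fitting versus DMSO.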

[2] = ATG_CMV_CIS: Attagene CIS-FACTORIAL HepG2 Assay for human CMV (Internal Marker) (AID 2282928); conditions: HepG2 CMV promoter reporter, transcription factor profiling; actives raise or lower the signal;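 also: endpoint acts as a background internal control marker rather than a target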
In short: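 HepG2 cells transiently transfected with multiple cis-regulated reporter units; 24 h compound exposure. Reporter mRNA quantified by RT-PCR, 6-FAM primer-extension labeling, HpaI digestion and capillary electrophoresis; bidirectional fitting against DMSO baseline.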

[3] = ATG_DR4_LXR_CIS: Attagene CIS-FACTORIAL HepG2 Assay for human Liver X Receptor (LXR), DR4 submotif (AID 2282929); conditions: HepG2 Attagene DR4 cis-reporter, mRNA transcription; actives raise or lower the signal
In short: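 Cells were transfected with multiple reporter transcription units, exposed to chemicals for 24 hours, then lysed for RNA. Reporter mRNA induction was measured by RT-PCR with capillary electrophoresis detection and fitted in both directions relative to DMSO.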

[4] = ATG_AP_1_CIS: Attagene CIS-FACTORIAL HepG2 Assay for human Activator Protein 1 (AP-1) (AID 2282931); conditions: HepG2 Attagene cis-factorial AP-1 reporter mRNA; actives raise or lower the signal
In short: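 Endogenous transcription-factor activity in human HepG2 liver cells is read through a cis-promoter reporter transcript, sampled 24 h after dosing. Detection uses RT-PCR with capillary electrophoresis; values come from bidirectional fitting relative to DMSO.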

[5] = ATG_BRE_CIS: Attagene CIS-FACTORIAL HepG2 Assay for human Bone Morphogenetic Protein (BMP) Response Element (BRE) (AID 2282933); conditions: HepG2 BMP response element reporter, Attagene transcription factor profiling; actives raise or lower the signal
In short: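 Gain- or loss-of-signal was derived by bidirectional fitting against DMSO controls. The signal came from reporter mRNA, measured by RT-PCR and capillary electrophoresis, in HepG2 cells transiently carrying multiple reporter units and dosed for 24 h.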

[6] = ATG_E_Box_CIS: Attagene CIS-FACTORIAL HepG2 Assay for human Enhancer Box (E-box) (AID 2282936); conditions: HepG2 E-box cis-reporter transcription, actives raise or lower the signal
In short: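 HepG2 cells transiently transfected with multiplexed cis-element reporter units, dosed 24 h; reporter mRNA quantified by RT-PCR, 6-FAM labelling, HpaI digestion and capillary electrophoresis. E-box (USF1) signal fitted bidirectionally vs DMSO.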

[7] = ATG_EGR_CIS: Attagene CIS-FACTORIAL HepG2 Assay for human Early Growth Response 1 (EGR1) (AID 2282938); conditions: HepG2 Attagene CIS-FACTORIAL EGR reporter mRNA; actives raise or lower the signal
In short: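 Endogenous TF activity in HepG2 liver cells was gauged through cis-promoter reporter constructs transiently transfected. After 24 h dosing, reporter mRNA was quantified by RT-PCR and capillary electrophoresis, and curves fitted in both directions versus DMSO.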

[8] = ATG_M_19_CIS: Attagene CIS-FACTORIAL HepG2 Assay for M19 Transcription Factor (Internal Marker) (AID 2282939); conditions: HepG2 Attagene CIS-FACTORIAL M19 internal marker reporter; actives raise or lower the signal
In short: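 Following a 24 h exposure, RNA from transfected HepG2 cells was reverse-transcribed, PCR-amplified with reporter-specific primers, end-labelled with 6-FAM and HpaI-digested before capillary separation. Values represent gain or loss versus DMSO.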

[9] = ATG_Ets_CIS: Attagene CIS-FACTORIAL HepG2 Assay for human Erythroblast Transformation Specific (ETS) (AID 2282941); conditions: HepG2 ETS cis-reporter transcription, actives raise or lower the signal
In short: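 HepG2 cells transiently transfected with cis-promoter reporter transcription units were dosed for 24 h; reporter mRNA was measured by RT-PCR, 6-FAM primer extension, HpaI digestion and capillary electrophoresis, with bidirectional fitting against DMSO baseline.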

[10] = ATG_FoxO_CIS: Attagene CIS-FACTORIAL HepG2 Assay for human Forkhead box O (FoxO) (AID 2282943); conditions: HepG2 Attagene cis-reporter, FoxO element, mRNA; actives raise or lower the signal
In short: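 HepG2 cells transiently transfected with cis-element-driven reporter units report endogenous FoxO activity. After 24 h chemical exposure, reporter mRNA quantified by RT-PCR, fluorescent labeling, HpaI digestion and capillary electrophoresis; bidirectional fit versus DMSO.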

[11] = ATG_GATA_CIS: Attagene CIS-FACTORIAL HepG2 Assay for human GATA Binding Protein (AID 2282944); conditions: HepG2 GATA cis-element reporter, Attagene multiplex mRNA; actives raise or lower the signal
In short: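 DMSO serves as negative control and baseline for bidirectional fitting of reporter mRNA changes. HepG2 cells bearing transiently transfected cis-promoter reporters were exposed 24 h; transcripts detected via RT-PCR and capillary electrophoresis.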

[12] = ATG_ISRE_CIS: Attagene CIS-FACTORIAL HepG2 Assay for human Interferon Regulatory Factor 1 (IRF1) binding to an Interferon-Stimulated Response Element (ISRE) (AID 2282948); conditions: HepG2 ISRE cis-reporter (Attagene), mRNA transcription readout; actives raise or lower the signal
In short: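 HepG2 cells transiently transfected with multiplexed cis-promoter reporter units; after 24 h compound exposure, reporter mRNA quantified by RT-PCR, FAM labelling, HpaI digestion and capillary electrophoresis. Bidirectional fit versus DMSO baseline.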

[13] = ATG_M_06_CIS: Attagene CIS-FACTORIAL HepG2 Assay for M06 Transcription Factor (Internal Marker) (AID 2282950); conditions: HepG2 Attagene CIS-FACTORIAL M06 internal marker reporter; actives raise or lower the signal
In short: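 Fluorescence-labelled RT-PCR products from cis-promoter reporter units, cut with HpaI and resolved by capillary electrophoresis, give the signal. Cells are human HepG2, dosed for 24 h. Serves as background control, fitted relative to DMSO.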

[14] = ATG_MRE_CIS: Attagene CIS-FACTORIAL HepG2 Assay for human Metal Responsive Element (MRE) (AID 2282954); conditions: HepG2 MRE cis-reporter transcription, Attagene multiplex; actives raise or lower the signal
In short: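 HepG2 cells transiently transfected with cis-element-driven reporter units; mRNA measured 24 h after dosing. Reporter transcripts quantified by RT-PCR, FAM labelling, HpaI digestion and capillary electrophoresis; bidirectional fit versus DMSO.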

[15] = target: Paired box protein Pax-6 (Homo sapiens) (UniProt P26367); test: ATG_Pax6_CIS: Attagene CIS-FACTORIAL HepG2 Assay for human Paired Box 6 (PAX6) (AID 2282956); conditions: HepG2 CIS-FACTORIAL PAX6 reporter transcription, RNA readout; actives raise or lower the signal
Sequence of Paired box protein Pax-6 (Homo sapiens) (P26367 whole entry, looked up): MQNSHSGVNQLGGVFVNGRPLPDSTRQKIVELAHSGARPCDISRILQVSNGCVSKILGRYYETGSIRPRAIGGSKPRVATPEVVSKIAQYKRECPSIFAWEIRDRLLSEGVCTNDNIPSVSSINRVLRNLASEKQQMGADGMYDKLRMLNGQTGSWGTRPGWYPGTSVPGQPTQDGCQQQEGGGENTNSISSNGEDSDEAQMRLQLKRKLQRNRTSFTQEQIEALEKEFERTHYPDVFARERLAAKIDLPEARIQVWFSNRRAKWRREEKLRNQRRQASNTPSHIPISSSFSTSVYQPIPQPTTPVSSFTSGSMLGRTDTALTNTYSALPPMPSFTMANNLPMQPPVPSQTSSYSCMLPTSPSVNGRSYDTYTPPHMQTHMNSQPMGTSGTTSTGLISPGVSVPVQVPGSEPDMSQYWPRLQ
In short: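 HepG2 cells transiently transfected with multiplexed cis-promoter reporter units (endogenous TF activity) were dosed for 24 h. Reporter mRNA was quantified by RT-PCR, 6-FAM labeling, HpaI digestion and capillary electrophoresis; bidirectional fitting versus DMSO baseline.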

[16] = ATG_Sox_CIS: Attagene CIS-FACTORIAL HepG2 Assay for human SRY-box transcription factor (SOX) (AID 2282960); conditions: HepG2 Attagene cis-factorial SOX reporter, mRNA; actives raise or lower the signal
In short: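 Transient MRTU transfection of HepG2; 24 h compound incubation; TriZol RNA, oligo(dT) RT, PCR, 6-FAM primer extension, HpaI cut, CE. Bidirectional fit, DMSO = baseline.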

[17] = target: Transcription factor Sp1 (Homo sapiens) (UniProt P08047); test: ATG_Sp1_CIS: Attagene CIS-FACTORIAL HepG2 Assay for human Specificity Protein 1 (Sp1) (AID 2282961); conditions: HepG2 Sp1 cis-reporter transcription, actives raise or lower the signal
Sequence of Transcription factor Sp1 (Homo sapiens) (P08047 whole entry, looked up): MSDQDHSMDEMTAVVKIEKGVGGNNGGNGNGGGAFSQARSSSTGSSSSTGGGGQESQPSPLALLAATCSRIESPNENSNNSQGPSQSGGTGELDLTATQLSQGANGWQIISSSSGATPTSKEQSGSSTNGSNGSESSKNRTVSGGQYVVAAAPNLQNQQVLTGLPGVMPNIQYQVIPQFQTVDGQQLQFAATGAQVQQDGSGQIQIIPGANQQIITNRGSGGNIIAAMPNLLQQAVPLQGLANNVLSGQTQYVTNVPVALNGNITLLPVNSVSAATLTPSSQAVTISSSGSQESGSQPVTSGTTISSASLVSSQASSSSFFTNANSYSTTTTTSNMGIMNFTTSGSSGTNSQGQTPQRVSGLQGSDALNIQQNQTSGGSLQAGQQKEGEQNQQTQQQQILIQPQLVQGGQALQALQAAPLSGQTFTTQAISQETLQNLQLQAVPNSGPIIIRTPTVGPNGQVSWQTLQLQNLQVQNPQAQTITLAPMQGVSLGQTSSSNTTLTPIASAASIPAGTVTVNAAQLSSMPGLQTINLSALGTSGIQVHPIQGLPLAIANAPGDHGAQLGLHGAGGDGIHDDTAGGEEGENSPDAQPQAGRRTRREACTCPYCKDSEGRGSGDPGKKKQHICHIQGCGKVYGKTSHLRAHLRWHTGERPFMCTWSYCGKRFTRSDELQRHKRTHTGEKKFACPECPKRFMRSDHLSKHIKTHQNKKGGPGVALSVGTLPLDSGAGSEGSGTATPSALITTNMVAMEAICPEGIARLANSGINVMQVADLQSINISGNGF
In short: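 Endogenous Sp1 activity was gauged in human liver HepG2 cells bearing transfected reporter units under a cis-regulating promoter. After 24 h dosing, reporter mRNA was quantified by RT-PCR with capillary electrophoresis, and activity fitted bidirectionally versus DMSO.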

[18] = target: Signal transducer and activator of transcription 3 (Homo sapiens) (UniProt P40763); test: ATG_STAT3_CIS: Attagene CIS-FACTORIAL HepG2 Assay for human Signal Transducer and Activator of Transcription 3 (STAT3) (AID 2282963); conditions: HepG2, Attagene cis-factorial STAT3 reporter transcription; actives raise or lower the signal
Sequence of Signal transducer and activator of transcription 3 (Homo sapiens) (P40763 whole entry, looked up): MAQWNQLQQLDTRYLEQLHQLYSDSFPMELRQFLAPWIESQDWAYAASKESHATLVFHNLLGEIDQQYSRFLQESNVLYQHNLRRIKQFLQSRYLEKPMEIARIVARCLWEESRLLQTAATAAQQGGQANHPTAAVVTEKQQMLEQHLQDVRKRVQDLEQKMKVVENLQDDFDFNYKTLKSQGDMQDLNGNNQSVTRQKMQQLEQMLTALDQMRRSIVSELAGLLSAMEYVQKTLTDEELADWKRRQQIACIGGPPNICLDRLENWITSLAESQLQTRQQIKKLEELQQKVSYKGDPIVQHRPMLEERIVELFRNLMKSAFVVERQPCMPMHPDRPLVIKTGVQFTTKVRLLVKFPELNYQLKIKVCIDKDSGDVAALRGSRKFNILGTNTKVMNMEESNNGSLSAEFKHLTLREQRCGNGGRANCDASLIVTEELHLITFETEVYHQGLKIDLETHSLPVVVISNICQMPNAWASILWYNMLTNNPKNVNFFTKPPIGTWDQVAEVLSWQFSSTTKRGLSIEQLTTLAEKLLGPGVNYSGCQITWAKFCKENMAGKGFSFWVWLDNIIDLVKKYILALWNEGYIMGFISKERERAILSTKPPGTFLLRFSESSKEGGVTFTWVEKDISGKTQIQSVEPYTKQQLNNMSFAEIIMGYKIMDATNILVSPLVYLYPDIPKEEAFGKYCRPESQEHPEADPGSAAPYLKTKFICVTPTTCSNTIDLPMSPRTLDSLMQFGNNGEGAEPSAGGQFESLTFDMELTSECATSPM
In short: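 HepG2 cells transiently transfected with multiple cis-element-driven reporter units report endogenous transcription factor activity. After 24 h compound exposure, reporter mRNA is measured by RT-PCR, 6-FAM labelling, HpaI digestion and capillary electrophoresis. Fitted bidirectionally versus DMSO.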

[19] = ATG_TA_CIS: Attagene CIS-FACTORIAL HepG2 Assay for human TA Basal Promoter (AID 2282964); conditions: HepG2 Attagene CIS-factorial TA basal promoter reporter; actives raise or lower the signal
In short: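 Multiplexed mRNA reporter assay, HepG2, 24 h. Reporter cDNA amplified, 6-FAM primer-extended, HpaI-cut, CE-sized; DMSO = negative control and baseline.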

[20] = ATG_TCF_b_cat_CIS: Attagene CIS-FACTORIAL HepG2 Assay for human T-Cell-Factor with beta-catenin (TCF/b-cat) (AID 2282965); conditions: HepG2 TCF/beta-catenin cis-reporter transcription, actives raise or lower the signal
In short: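 HepG2 cells transiently transfected with cis-promoter-driven multiplexed reporter units; reporter mRNA measured 24 h after dosing by RT-PCR, FAM labelling, HpaI digestion and capillary electrophoresis. Bidirectional fitting relative to DMSO baseline.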

Measured: AC50

C=CC(=O)OCCO
active: [1] 123 µM | [3] 123 µM | [4] 75.6 µM | [5] 36.9 µM | [7] 116 µM | [14] 70.9 µM | [17] 156 µM
inactive: all other assays above

O=C1C(Cl)=C(Cl)C(=O)C(Cl)=C1Cl
active: [3] 66.9 µM | [4] 130 µM | [6] 58.4 µM | [7] 137 µM | [15] 132 µM
inactive: all other assays above

C=C(Cl)CCl
inactive: all assays above

CCCCNP(N)(N)=S
inactive: all assays above

Cl/C=C\CCl
inactive: all assays above

CC(O)CN(CC(C)O)CC(C)O (stereo not given)
inactive: all assays above

N#CCCCl
inactive: all assays above

CC(=O)/C=C/c1ccccc1
active: [3] 78.1 µM | [4] 86.4 µM | [5] 50 µM | [7] 69.4 µM | [12] 100 µM | [14] 37.8 µM | [15] 69 µM | [16] 56.4 µM
inactive: all other assays above

c1cc(OCC2CO2)ccc1Cc1ccc(OCC2CO2)cc1 (stereo not given)
inactive: [1] | [5] | [8] | [9] | [10] | [11] | [13] | [19]
active: [2] 49.6 µM | [3] 48.3 µM | [4] 59.1 µM | [6] 53.2 µM | [7] 33.4 µM | [12] 49.1 µM | [14] 42.6 µM | [15] 33.4 µM | [16] 33.4 µM | [17] 37.6 µM | [18] 54.8 µM | [20] 35.2 µM

CCC(Br)(CC)C(=O)NC(N)=O
inactive: all assays above

Nc1ccccc1C(=O)Oc1ccc2ccccc2c1
active: [2] 77 µM | [3] 63.9 µM | [5] 161 µM | [8] 166 µM | [9] 75.7 µM | [10] 147 µM | [11] 143 µM | [14] 67.2 µM | [15] 46.9 µM | [16] 166 µM | [17] 56.2 µM | [18] 74.5 µM | [20] 164 µM
inactive: [1] | [4] | [6] | [7] | [12] | [13] | [19]

CC1CCC(=O)O1 (stereo not given)
inactive: all assays above

CN(C)CCC#N
inactive: all assays above

CCCCOP(=O)(O)OCCCC
inactive: all assays above

CC(C)c1ccc(O)cc1
active: [2] 40.2 µM | [3] 140 µM | [20] 131 µM
inactive: all other assays above

CCOC(=O)C1OC1(C)c1ccccc1 (stereo not given)
inactive: all assays above

O=C(O)C(Br)Br
inactive: all assays above

C[N+](C)=CCl
inactive: all assays above

CCCC=NO
inactive: all assays above

N#CC(c1ccccc1)c1ccccc1
inactive: all assays above
